DAX1 inh-1 = inhibitors of DAX1 repression of SF-1 activated StAR promoter; HEK293T StAR-luciferase reporter, SF-1/DAX-1 repression relief; inhibition, % at 6.8 µM; 370,000 compounds, 1.1% hits;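 active = inhibition above the mean over all tested compounds plus 3 SD, cut at about 3.6% in these data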;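 note: higher inhibition means more luminescence from relief of DAX-1 repression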
DAX1 inh-2 = inhibits human nuclear receptor DAX1; P51843; HEK293 Gal4-DAX1 luciferase reporter, luminescence; inhibition, % at 6.75 µM; 340,000 compounds, 0.99% hits; AID 504766;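 active = inhibition above the mean over all tested compounds plus 3 SD, cut at about 4.2% in these data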;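 note: inhibition shows as a rise in luminescence from relieved DAX1 repression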
Target sequence (P51843 207-470 limits assumed): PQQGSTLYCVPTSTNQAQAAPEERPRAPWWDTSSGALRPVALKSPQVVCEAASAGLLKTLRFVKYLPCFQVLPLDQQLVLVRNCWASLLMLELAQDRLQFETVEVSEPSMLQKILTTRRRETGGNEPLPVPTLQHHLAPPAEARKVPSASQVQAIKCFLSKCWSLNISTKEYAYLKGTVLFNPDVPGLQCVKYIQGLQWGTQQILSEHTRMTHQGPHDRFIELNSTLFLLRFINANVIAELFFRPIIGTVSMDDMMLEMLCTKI
hcDAF12 agonist = activators of H. contortus DAF-12 nuclear receptor; activation, % at 6.8 µM; HEK293 hcDAF-12 lit1-tk-luc reporter, luminescence; 0% DMSO, 100% Δ7-dafachronic acid; 370,000 compounds, 1.4% hits;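 active = activation above the mean of all tested compounds plus 3 SD, cut at about 5.5% in these data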
hgDAF-12 ag = agonists of H. glycines DAF-12 nuclear receptor. 370,000 compounds, 1.8% hits. HEK293 GAL4-hgDAF12 UAS-luciferase reporter, agonist luminescence; normalized to butyrate control. AID 687014. activation, % at 6.8 µM;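 active = activation above a cutoff set at the mean of all screened compounds plus 3 SD, cut at about 10% in these data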
ssDAF-12 act = activators of S. stercoralis DAF-12 nuclear receptor | AID 652126 | activation, % at 6.8 µM | 370,000 compounds, 1% hits | HEK293 ssDAF-12/GRIP1 lit1-tk-luc reporter, luminescence; % of 3 µM dafachronic acid response;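 active = activation above the mean over all tested compounds plus 3 SD, cut at about 0.9% in these data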
Numbers stand for hits. Rows were chosen to be rich in hits. Some 4.1% of all compounds tested hit in one or more screens of this group.

What do the screens show for `CCCS(=O)(=O)NC(=O)C1(C)CCN(C(=O)c2cc(-c3cccs3)oc2C)C1` (stereo not drawn)?
DAX1 inh-1: inactive; hcDAF12 agonist: inactive; hgDAF-12 ag: inactive; ssDAF-12 act: inactive

How did Nc1ccc2nc(COc3ccccc3)[nH]c2c1 do in these assays?
DAX1 inh-1: inactive; DAX1 inh-2: inactive; hcDAF12 agonist: 6.5; hgDAF-12 ag: inactive; ssDAF-12 act: inactive

How did Cc1cc(C)cc(C(=O)OCCCN(C)C2CN(Cc3cn(Cc4ccccc4F)nn3)S(=O)(=O)C2)c1 (stereo not drawn) do in these assays?
DAX1 inh-1: inactive; hcDAF12 agonist: inactive; hgDAF-12 ag: inactive; ssDAF-12 act: inactive

What do the screens show for `Cc1nc2c3ccccc3n(CC#N)c(=O)n2n1`?
DAX1 inh-1: inactive; DAX1 inh-2: inactive; hcDAF12 agonist: 6.1; hgDAF-12 ag: inactive; ssDAF-12 act: inactive

How did CCOc1ccccc1C=C1SC(=S)NC1=O do in these assays?
DAX1 inh-1: inactive; DAX1 inh-2: inactive; hcDAF12 agonist: inactive; hgDAF-12 ag: inactive; ssDAF-12 act: inactive

What do the screens show for `CC(=O)N1CCN(c2ccc(NC(=O)c3cc4ccccc4o3)cc2)CC1`?
DAX1 inh-1: inactive; DAX1 inh-2: inactive; hcDAF12 agonist: inactive; hgDAF-12 ag: inactive; ssDAF-12 act: inactive

Results for N#Cc1ccccc1NC(=S)NC(=O)c1cccs1 ?
DAX1 inh-1: inactive; DAX1 inh-2: inactive; hcDAF12 agonist: 6.0; hgDAF-12 ag: inactive; ssDAF-12 act: inactive

What do the screens show for `C=CCc1ccc(OCCCCOc2ccc(C(=O)O)cc2)c(OC)c1`?
DAX1 inh-1: inactive; hcDAF12 agonist: inactive; hgDAF-12 ag: inactive; ssDAF-12 act: 3.8

How did Cc1ccc(C(=O)Nc2nc(C(N)Cc3ccc(C(F)(F)F)cc3)cs2)cc1 (stereo not drawn) do in these assays?
DAX1 inh-1: inactive; hcDAF12 agonist: inactive; hgDAF-12 ag: inactive; ssDAF-12 act: inactive

How did O=C(N/N=C/c1ccc(-c2ccccc2C(=O)O)o1)c1cccs1 do in these assays?
DAX1 inh-1: inactive; DAX1 inh-2: inactive; hcDAF12 agonist: inactive; hgDAF-12 ag: 12; ssDAF-12 act: inactive

What do the screens show for `COc1cc2c(c(OC)c1OC)C(=O)C(=Cc1ccccc1)O2`?
DAX1 inh-1: inactive; DAX1 inh-2: inactive; hcDAF12 agonist: inactive; hgDAF-12 ag: inactive; ssDAF-12 act: inactive

How did CCOc1ccc2nc(SCC(=O)c3ccc(Cl)s3)sc2c1 do in these assays?
DAX1 inh-1: inactive; DAX1 inh-2: inactive; hcDAF12 agonist: inactive; hgDAF-12 ag: inactive; ssDAF-12 act: inactive

What do the screens show for `Cc1nc2ccc(S(=O)(=O)NCC(=O)N(C)Cc3ccc(F)cc3)cc2s1`?
DAX1 inh-1: inactive; hcDAF12 agonist: inactive; hgDAF-12 ag: inactive; ssDAF-12 act: inactive

Results for CC(COc1ccc(C#N)cc1F)CN1CCC(C(O)(c2ccccc2)c2ccccc2)CC1 (stereo not drawn) ?
DAX1 inh-1: inactive; hcDAF12 agonist: inactive; hgDAF-12 ag: inactive; ssDAF-12 act: inactive

Results for COc1ccccc1OCc1nc2ccccc2[nH]1 ?
DAX1 inh-1: inactive; DAX1 inh-2: 7.3; hcDAF12 agonist: inactive; hgDAF-12 ag: inactive; ssDAF-12 act: inactive

Results for COc1cc(NC(=O)C(C)C)ccc1NC(=O)c1cc2ccccc2o1 ?
DAX1 inh-1: inactive; DAX1 inh-2: 6.1; hcDAF12 agonist: inactive; hgDAF-12 ag: inactive; ssDAF-12 act: inactive

How did C=CCOc1ccc(/C=C/C(C)=N\O)cc1 do in these assays?
DAX1 inh-1: 3.9; DAX1 inh-2: inactive; hcDAF12 agonist: inactive; hgDAF-12 ag: inactive; ssDAF-12 act: inactive

Results for CC/C(=N/Nc1cccc(Cl)c1)c1cnnc(SC)n1 ?
DAX1 inh-1: inactive; DAX1 inh-2: 4.6; hcDAF12 agonist: inactive; hgDAF-12 ag: inactive; ssDAF-12 act: inactive

How did O=C(O)CC/C(=N\NC(=O)c1ccccc1)c1cccs1 do in these assays?
DAX1 inh-1: inactive; DAX1 inh-2: inactive; hcDAF12 agonist: inactive; hgDAF-12 ag: 11; ssDAF-12 act: inactive

What do the screens show for `O=C(Nc1nnc(SCc2ccccc2F)s1)c1ccco1`?
DAX1 inh-1: inactive; DAX1 inh-2: inactive; hcDAF12 agonist: inactive; hgDAF-12 ag: inactive; ssDAF-12 act: inactive

Results for O=C(Nc1nc(-c2cccs2)cs1)c1ccc(Cl)s1 ?
DAX1 inh-1: inactive; DAX1 inh-2: inactive; hcDAF12 agonist: inactive; hgDAF-12 ag: 11; ssDAF-12 act: inactive

What do the screens show for `O=C(N/N=C\c1cccc(OC(=O)c2ccco2)c1)c1ccc2c(c1)OCO2`?
DAX1 inh-1: inactive; DAX1 inh-2: inactive; hcDAF12 agonist: inactive; hgDAF-12 ag: 12.2; ssDAF-12 act: inactive

What do the screens show for `CCN(Cc1ccccc1)S(=O)(=O)c1ccc(C(=O)N(CCCN(C)C)c2nc3c(F)cccc3s2)cc1`?
DAX1 inh-1: inactive; DAX1 inh-2: inactive; hcDAF12 agonist: 5.7; hgDAF-12 ag: inactive; ssDAF-12 act: inactive

How did COc1ccccc1/C=C/c1ccc2cccc(O)c2n1 do in these assays?
DAX1 inh-1: inactive; DAX1 inh-2: inactive; hcDAF12 agonist: inactive; hgDAF-12 ag: inactive; ssDAF-12 act: inactive

How did C[n+]1c(/C=C/c2ccc3c(c2)OCO3)ccc2ccccc21 do in these assays?
DAX1 inh-1: inactive; DAX1 inh-2: 6.0; hcDAF12 agonist: inactive; hgDAF-12 ag: inactive; ssDAF-12 act: inactive

What do the screens show for `O=C(O)c1cc(-c2ccc(N3CCOCC3)cc2)nn1-c1ccccc1Cl`?
DAX1 inh-1: inactive; DAX1 inh-2: inactive; hcDAF12 agonist: inactive; hgDAF-12 ag: inactive; ssDAF-12 act: inactive

How did CCOc1ccc(OCc2ccc(C(=O)O)o2)cc1 do in these assays?
DAX1 inh-1: inactive; DAX1 inh-2: inactive; hcDAF12 agonist: inactive; hgDAF-12 ag: inactive; ssDAF-12 act: inactive

How did Fc1cccc2sc(Nc3nnc(-c4ccco4)o3)nc12 do in these assays?
DAX1 inh-1: inactive; DAX1 inh-2: inactive; hcDAF12 agonist: inactive; hgDAF-12 ag: 13; ssDAF-12 act: inactive

How did O=C(O)c1cccc(COc2ccccc2Cl)c1 do in these assays?
DAX1 inh-1: 4.5; DAX1 inh-2: inactive; hcDAF12 agonist: inactive; hgDAF-12 ag: inactive; ssDAF-12 act: inactive

Results for NC(=O)c1sc(=S)n(-c2ccc(Br)cc2)c1N ?
DAX1 inh-1: inactive; DAX1 inh-2: inactive; hcDAF12 agonist: 6.5; hgDAF-12 ag: inactive; ssDAF-12 act: inactive

How did N/C(Cc1cccc2ccccc12)=N\O do in these assays?
DAX1 inh-1: inactive; DAX1 inh-2: inactive; hcDAF12 agonist: 5.7; hgDAF-12 ag: inactive; ssDAF-12 act: inactive

Results for CC(C)(C)n1cnc2cc(NC(=O)c3ccccc3)ccc21 ?
DAX1 inh-1: inactive; DAX1 inh-2: 5.5; hcDAF12 agonist: inactive; hgDAF-12 ag: 11.3; ssDAF-12 act: inactive

Results for CCC(C)NC(=O)c1ccccc1NC(=O)COc1ccc(OC)cc1 (stereo not drawn) ?
DAX1 inh-1: inactive; DAX1 inh-2: inactive; hcDAF12 agonist: inactive; hgDAF-12 ag: inactive; ssDAF-12 act: inactive

Results for CC(=O)Cc1nsc(Nc2ccc(F)cc2)n1 ?
DAX1 inh-1: inactive; DAX1 inh-2: inactive; hcDAF12 agonist: inactive; hgDAF-12 ag: inactive; ssDAF-12 act: inactive

Screening results: PubChem, The Scripps Research Institute Molecular Screening Center
